# CYP2C19 act: increases human CYP2C19 enzyme activity | P33261 | recombinant CYP2C19, luciferin-H EGE luminescence; active compounds read high; 0 = fully inhibited enzyme, 1 = untreated enzyme | activation factor at 5 µM | 96,000 tested, under 10 active | AID 1025;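 active means activation factor of at least 2 at 5 µM in the primary screen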;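 further: 0 = wells with 2.5 mM tranylcypromine and 1 = vehicle-only wells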
# CYP2C9 act: activators of human CYP2C9; activation factor at 5 µM; recombinant CYP2C9, luciferin-H conversion, luminescence; active compounds read high; factor 1 = untreated enzyme, 0 = blocked; P11712; 1.4% of 96,000 active;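 active means activation factor of 2 or more for CYP2C9 at a 5 µM dose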;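 further: 0 = sulfaphenazole-blocked wells and 1 = vehicle-only wells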
# CYP2C9 inhib: human CYP2C9 inhibition | inhibition, % at 5 µM | P11712 | CYP2C9 Supersomes, luciferin-H conversion, luminescence | AID 777 | 20% of 96,000 active;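 active means blocking of liver enzyme CYP2C9 beyond about 50% at 5 µM, limit read from the data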
# PLAP act: activators of human placental alkaline phosphatase; P05187; purified PLAP enzyme, luminescent substrate read-out; active compounds read high; activation fold at 20 µM; 1.2% of 96,000 active; in the data active means activation fold above about 2
# Target sequence (P05187 whole entry, looked up): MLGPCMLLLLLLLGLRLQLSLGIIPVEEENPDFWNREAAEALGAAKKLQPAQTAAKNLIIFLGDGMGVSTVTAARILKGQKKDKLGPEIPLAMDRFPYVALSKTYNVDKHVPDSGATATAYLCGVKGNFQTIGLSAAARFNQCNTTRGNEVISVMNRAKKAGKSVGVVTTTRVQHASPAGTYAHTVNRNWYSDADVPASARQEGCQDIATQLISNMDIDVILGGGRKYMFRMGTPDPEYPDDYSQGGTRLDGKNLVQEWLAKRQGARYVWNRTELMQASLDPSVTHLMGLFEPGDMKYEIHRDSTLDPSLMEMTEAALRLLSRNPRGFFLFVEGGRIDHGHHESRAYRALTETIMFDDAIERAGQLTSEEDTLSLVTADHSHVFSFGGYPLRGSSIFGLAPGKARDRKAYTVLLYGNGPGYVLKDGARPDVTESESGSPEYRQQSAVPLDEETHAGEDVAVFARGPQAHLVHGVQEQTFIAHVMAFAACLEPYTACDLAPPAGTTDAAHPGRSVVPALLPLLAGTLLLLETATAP
# CYP2C19 inhib: blocks human cytochrome P450 2C19; inhibition, % at 5 µM; P33261; CYP2C19 Supersomes, luciferin-H EGE luminescence, 30 min; 21% of 96,000 active;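 active means CYP2C19 inhibition above a set limit at 5 µM in the primary screen, cut at about 50% in these data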;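 further: plate controls were negative control wells for no effect and 2.5 mM tranylcypromine positive control for full effect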
# Active calls of the source: *. Hits are enriched below; roughly 31% of the tested compounds scored in any of these assays.
SMILES,CYP2C19 act,CYP2C9 act,CYP2C9 inhib,PLAP act,CYP2C19 inhib
Cc1ccnc(N2CCC(C(=O)NNC(=O)c3ccccc3C)CC2)n1,0.8,0.8,17.9,1.6,18.4
Cc1nc(NCc2ccco2)nc2c1C(=O)CC(C)C2 (centres undefined),1,0.8,21.2,1.1,3.0
CCC(C)(C)n1nnnc1C(c1ccc(C)cc1)N(Cc1ccco1)Cc1cccs1 (centres undefined),1,0.1,90.5*,0.9,-3.8
COCCn1c(SCC(=O)c2ccc(Cl)cc2)nnc1C(C)C,0.3,0.9,11.2,1,73.6*
Cc1cc(C)n(C(=O)c2ccncc2)n1,1,1,4.6,1,1.4
Cc1ccc(C(C(=O)NCc2ccco2)N(CCc2ccccc2)C(=O)Cn2nnc3ccccc32)o1 (centres undefined),0.9,0.9,11.1,1.2,13.9
COc1ccc(OC(=O)c2cn(C)nc2C(F)(F)F)cc1,0.4,1,3.9,1.2,60.6*
COC(=O)C1CCN(C(=O)CSc2nnc(-c3ccncc3)o2)CC1,0.8,1,-4.8,1,15.3
CC(=O)c1ccc(NC2=C(N3CCOCC3)C(=O)c3ccccc3C2=O)cc1,0.4,0.5,47.8,0.9,61.1*
O=C(c1ccc(F)cc1)C1CCN(C(=O)NC2CCCCC2)CC1,0.6,0.8,23.9,1,37.5
CCC1Oc2ccccc2N(CC(=O)NCCC2=CCCCC2)C1=O (centres undefined),0.1,0.6,41.2,1,89.3*
CC1=C(C(=O)OCc2ccc3c(c2)OCO3)C(c2ccccc2OCc2ccccc2)NC(=O)N1 (centres undefined),0.7,0,99.0*,1.5,29.8
CCOC(=O)CC(=O)CSc1nc(N)c(C#N)c(-c2ccc(Cl)cc2)c1C#N,0.2,0.4,61.8*,1.6,83.8*
Cc1ccc2nc(-c3cccnc3SCC(=O)N3c4ccccc4CC3C)[nH]c2c1 (centres undefined),0.9,0.8,15.5,1.4,8.2
O=C1CC(c2cccc(Br)c2)c2cc3c(cc2N1)CCC3 (centres undefined),0.7,0.5,54.9*,1.1,29.4
COC(=O)c1nc2cc3c(cc2c(C)c1C(=O)OC)OCO3,0.9,0.9,8.9,1,7.7
CCCCn1nnnc1SCC(=O)N1CCOCC1,0.6,1.1,-13.8,1.1,37.7
Cc1ccc(C)c2c1[nH]c1ccc([N+](=O)[O-])cc12,0.2,0.4,60.8*,0.7,78.0*
Brc1ccc(-c2nnc(-c3ccccc3Br)o2)cc1,1,1.1,-10.3,1.2,-1.2
CCOc1ccc(NC(=O)c2ccccc2CO)cc1,0.9,1.1,-6.6,1,8.1
CCOC(=O)c1c(Nc2ccccc2N)cc(C)nc1C,0.3,0.9,5.5,0.9,71.9*
CCOC(=O)c1cc(C(O)(C(F)(F)F)C(F)(F)F)c(/N=C/N(C)C)o1,1,0.9,8.7,0.9,3.6
CC1CCC/C(=N\NC(=O)COc2ccc(Cl)cc2Cl)C1 (centres undefined),0.2,0.7,34.7,1,79.9*
Brc1ccccc1-c1nnc(COc2cccc3cccnc23)o1,0.1,2.9*,-186.9,1.5,91.2*
CCOC(=O)c1ccc(NS(=O)(=O)c2ccc3c(c2)CCCN3C(C)=O)cc1,0.9,0.3,72.5*,1,11.4
SMILES,CYP2C19 act,CYP2C9 act,CYP2C9 inhib,PLAP act,CYP2C19 inhib
CCCN(CCC)C(=O)CC(c1ccccc1)c1ccc(C)cc1O (centres undefined),0.6,0.5,51.5*,1.5,42.7
Cc1c(C(=O)N2CCN(c3ccccc3F)CC2)sc2ncn(CC(=O)N3CCOCC3)c(=O)c12,1,0.9,10.6,1.5,2.6
NC(=O)NC(Cc1ccccc1)c1ccccc1 (centres undefined),0.5,1,2.0,0.8,46.9
c1ccc(CCn2nnnc2C(c2cccnc2)N2CCN(c3nc4ccccc4s3)CC2)cc1 (centres undefined),0.4,0.6,36.3,1.7,58.7*
Cc1cccc(N2CCN(C(=O)CCNS(=O)(=O)c3ccc4c(c3)CCC(=O)N4)CC2)c1C,1,0.4,58.5*,1.6,-2.8
O=C(Cc1c(C(=O)O)[nH]c2ccc(Cl)cc12)Nc1ccc2c(c1)OCCO2,1,0.5,47.2,1.2,4.8
CC(=O)N/C(=C/c1ccc2c(c1)OCO2)C(=O)NCCCO,1.1,1.2,-22.6,1,-13.7
COCc1nnc(NS(=O)(=O)c2ccc(C)cc2)s1,1.1,0.5,52.1*,1.1,-7.4
O=C(NCc1ccncc1)c1ccc(Cl)c(S(=O)(=O)N2CCOCC2)c1,0.3,0.2,81.9*,0.9,67.8*
CCCCN1Cc2cc(C(=O)c3cc(F)ccc3O)cnc2NC1=O,0.8,0.6,38.0,1.2,22.9
COC(=O)c1ccc(CNC(=O)CNc2cc(C(F)(F)F)ccc2N2CCOCC2)cc1,0.5,0,95.3*,1,45.4
Cc1cccc(Cn2c(SCC(=O)Nc3ccccc3)nc3c2c(=O)[nH]c(=O)n3C)c1,0.3,0.5,47.2,1.3,69.6*
O=C(NCc1ccccn1)C1CCN(S(=O)(=O)N2CCCC2)CC1,1.1,1,-0.9,1,-6.3
CCOC(=O)Cc1csc(NC(=O)CCNS(=O)(=O)c2ccc3c(c2)CCC(=O)N3)n1,0.9,0.4,55.9*,1,8.3
Cc1cccc(N2C(=O)C3C4C=CC(C4)C3C2=O)c1 (centres undefined),0.7,0.9,8.6,0.8,26.4
Cc1nc2ccc(S(=O)(=O)NC(C(=O)N3CCC(C)CC3)C(C)C)cc2s1 (centres undefined),0.9,0.7,28.6,1.5,13.0
CC1(C)Cc2c(C#N)c(SCC(=O)c3ccccc3)nc(N3CCOCC3)c2CO1,0.4,0.1,91.7*,1.3,61.8*
CC(C)(C)C(=O)Nc1c2c(nc3c1CCC3)CCCC2,1,1,0.8,1.2,0.9
CC1(C(=O)NC2CCCCCCC2)CCC(=O)N1Cc1cccs1 (centres undefined),0.3,1.3,-28.2,1.4,71.3*
c1cncc(-c2nc(Oc3ccc(-c4nnco4)cc3)c3c4c(sc3n2)CCCC4)c1,0.1,0,97.5*,1.5,93.2*
COc1ccc(S(=O)(=O)N(CC(=O)NC2CC2)C2CCCCC2)cc1Cl,0.4,0.3,71.6*,1.3,59.4*
c1ccc(C2C3=C(Nc4ncnn42)c2ccccc2CCC3)cc1 (centres undefined),0.5,0.7,30.2,0.8,51.6*
O=S(=O)(c1ccc(OCC(O)CN2CCN(c3ccccc3O)CC2)cc1)N1CCOCC1 (centres undefined),0.8,0.5,53.8*,1.3,24.4
COc1ccc(Nc2nc(-c3sc(N)nc3C)cs2)cc1,0.2,0.2,80.1*,1.5,77.8*
CCn1c(SC/C=C/c2ccccc2)nnc1-c1cnccn1,0.7,0.9,6.8,1.2,31.4

# From PubChem
